SMILES strings stand for the structures. Inconclusive results are not listed. Activity calls are given as the source filed them. Unless noted, calls come from the whole dose curve; as a rule, active = well fitted curve in the direction sought with a large enough effect in the repeat runs; inconclusive = weak or mixed curves; inactive = no such curve, though single readings can be large; an effect the other way counts as inactive or inconclusive.

Experiment [1] can be described thus: qHTS assay to identify small molecule agonists of the vitamin D receptor (VDR) signaling pathway - cell viability counter screen (AID 743224). Note: nearly all actives have a fitted effect of over 50% in size. An outline of the steps: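 Plated VDR-bla cells (4 h, 37C) received compound, incubated 16 h, then LiveBLAzer substrate 2 h RT; CellTiter-Glo added afterwards, luminescence read at 30 min.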
Experiment [2] is described as follows: qHTS assay to identify small molecule antagonists of the vitamin D receptor (VDR) signaling pathway - cell viability counter screen (AID 743225). Note: nearly all actives have a fitted effect of over 50% in size. An outline of the steps:
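VDR-bla HEK 293T cells, 4 h pre-incubation at 37C, then compound plus 1-alpha,25-dihydroxyvitamin D3 (3 nM final) for 16 h. After the beta-lactamase FRET read, CellTiter-Glo was added to the same wells; luminescence after 30 min at room temperature.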

The nature of experiment [3]: qHTS assay to identify small molecule agonists of the NFkB signaling pathway (AID 1159509; active = well fitted curve in the direction sought with a large enough effect in the signal ratio in the repeat runs, not every such curve was filed as active; the % refers to the signal ratio). An outline of the steps:
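NFkB-bla ME-180 cells carry a beta-lactamase reporter under an NF-kB response element. They were plated overnight, then exposed to compounds for 5 h at 37 C. Read-out is LiveBLAzer FRET after 1.5 hr at room temperature (405 nm excitation; 460/530 nm emission).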
A general note: qHTS replaces the single test concentration by a dilution series.

A short description of experiment [4]: qHTS assay to identify small molecule agonists of the endoplasmic reticulum stress response signaling pathway (AID 1159516; active = well fitted activation curve with a large enough effect in the signal ratio in the repeat runs, not every such curve was filed as active; the % refers to the signal ratio). A digest of the protocol: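 An ESRE-bla HeLa cell assay: compounds were pin-transferred from DMSO onto overnight-plated cells and left 5 hr at 37 C. Substrate was then loaded for 2 hr at room temperature before reading fluorescence at 460 nm and 530 nm.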

Experiment [5] can be described thus: qHTS assay to identify small molecule agonists of the endoplasmic reticulum stress response signaling pathway - cell viability counter screen (AID 1159517; calls by dose curve;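 note: HeLa cells carrying an ER stress response element beta-lactamase reporter; nearly all actives have a fitted effect of over 50% in size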). An outline of the steps:
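CellTiter-Glo was added to wells already read for beta-lactamase FRET, and luminescence was recorded 30 min later. Cells: ESRE-bla HeLa, 1,500 per well, compound exposure 5 hr at 37 C.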

A short description of experiment [6]: qHTS assay to identify small molecule antagonists of the retinoid-related orphan receptor gamma (ROR-gamma) signaling pathway - cell viability counter screen (AID 1159520). Note: nearly all actives have a fitted effect of over 50% in size. A digest of the protocol:
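Tet-on ROR gamma CHO cells (1,000/well) were plated 4 hr, given compounds in DMSO for 2 hr at 37 C, then induced with 1 uM final doxycycline for 16 hr. Viability was read as ATP by CellTiter-Glo luminescence after 30 min.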

Experiment [7] deals with Nuclear receptor ROR-gamma (Homo sapiens) (UniProt P51449). The experiment is described as follows: qHTS assay to identify small molecule antagonists of the retinoid-related orphan receptor gamma (ROR-gamma) signaling pathway (AID 1159521; note: nearly all actives have a fitted effect of over 50% in size; note: potency is the fitted concentration of half-maximal effect). A digest of the protocol: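 Tet-on RORγ CHO cells carrying a ROR response element–luciferase reporter were pretreated with compounds for 2 h, then induced with 1 uM (final) doxycycline hyclate for 16 h at 37 C. Antagonism was read as decreased ONE-Glo luminescence.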

The nature of experiment [8]: qHTS assay to identify small molecule agonists of the AP-1 signaling pathway - cell viability counter screen (AID 1159525; calls by dose curve; note: nearly all actives have a fitted effect of over 55% in size; note: potency is the fitted concentration of half-maximal effect). An outline of the steps: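 ME-180 AP-1-bla, 2500 cells/well, Opti-MEM + 0.5% dialyzed FBS; overnight 37 °C; cpd 15-pt titration, 5 h 37 °C; CellTiter-Glo 30 min RT; luminescence read; normalised to TOAB and DMSO controls.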
Experiment [9] can be described thus: qHTS assay to identify small molecule agonists of the AP-1 signaling pathway (AID 1159526; calls by dose curve).
Experiment [10] addresses Retinoic acid receptor RXR-alpha (Homo sapiens) (UniProt P19793). The experiment in a line: qHTS assay to identify small molecule agonists of the RXR signaling pathway (AID 1159527; calls by dose curve; note: nearly all actives have a fitted effect of over 35% in size; note: potency is the fitted concentration of half-maximal effect). An outline of the steps: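 GeneBLAzer RXR-alpha-UAS-bla HEK 293T cells in medium with 2% charcoal-stripped FBS, pre-incubated 5 hr at 37 C, then exposed to compounds 16 hr. Beta-lactamase reporter read by FRET substrate, 2 hr room temperature, 460/530 nm emission.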

Experiment [11] is described as follows: qHTS assay to identify small molecule agonists of the RXR signaling pathway - cell viability counter screen (AID 1159529). Note: nearly all actives have a fitted effect of over 50% in size. Note: potency is the fitted concentration of half-maximal effect. An outline of the steps:
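RXR-alpha-UAS-bla HEK 293T cells in medium with 2% charcoal-stripped FBS were preincubated 5 hr, then exposed to compounds for 16 hr at 37 C. Viability was read as CellTiter-Glo luminescence after 30 min at room temperature.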

Experiment [12] is described as follows: qHTS assay to identify small molecule antagonists of the retinoid acid receptor (RAR) signaling pathway - cell viability counter screen (AID 1159551). Note: nearly all actives have a fitted effect of over 35% in size. A digest of the protocol:
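Retinol-stimulated (1 uM final) C3RL4 cells, compound 6 h, 37 C; readout CellTiter-Glo luminescence (ATP) after 30 min RT incubation.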

A short description of experiment [13]: qHTS assay to identify small molecule antagonists of the retinoic acid receptor (RAR) signaling pathway (AID 1159552; note: nearly all actives have a fitted effect of over 50% in size). A digest of the protocol:
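RARE-luc C3RL4 cells; cpds + 1 uM (final) retinol, 6 hr, 37 C/5% CO2; luciferase reagent, 30 min RT, luminescence readout. Inhibitors of retinol-driven signal scored.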

The nature of experiment [14]: qHTS assay to identify small molecule agonists of the retinoic acid receptor (RAR) signaling pathway (AID 1159553). Note: potency is the fitted concentration of half-maximal effect. Conditions: C3RL4 RARE luciferase reporter, agonist, 6 h; activation: at 73.3 µM (top of the series). A digest of the protocol:
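Reporter readout comes from luciferase under RARE control in C3RL4 cells; compound exposure lasts 6 hr at 37 C in 5% CO2, and luminescence is recorded following a 30 min room-temperature incubation with reagent.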

Retinoic acid receptor RXR-alpha (Homo sapiens), sequence (P19793 whole entry, looked up): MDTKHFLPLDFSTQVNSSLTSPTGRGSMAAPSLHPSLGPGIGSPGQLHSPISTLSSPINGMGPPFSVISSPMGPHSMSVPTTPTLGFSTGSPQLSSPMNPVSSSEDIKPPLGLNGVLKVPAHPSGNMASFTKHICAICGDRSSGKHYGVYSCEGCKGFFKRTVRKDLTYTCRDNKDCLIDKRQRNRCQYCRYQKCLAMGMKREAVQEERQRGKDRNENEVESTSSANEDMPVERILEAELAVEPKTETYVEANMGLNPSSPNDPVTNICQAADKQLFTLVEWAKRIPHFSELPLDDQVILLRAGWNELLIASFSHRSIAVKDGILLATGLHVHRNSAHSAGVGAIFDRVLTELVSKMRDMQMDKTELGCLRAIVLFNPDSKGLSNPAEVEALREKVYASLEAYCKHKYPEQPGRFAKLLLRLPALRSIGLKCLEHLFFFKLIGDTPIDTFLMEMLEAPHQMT

As for `Oc1cccc(Nc2ccccc2)c1`, the Potency result in [1], in experiment [2], in experiment [3], in [4], in experiment [5] and in [6] was “inactive” in each case. Besides, the Potency result in experiment [7], in experiment [8], in experiment [9], in experiment [10], in experiment [11] and in experiment [12] was “inactive” each time. The Potency result in experiment [13] was “inactive”.
In the case of `Cc1cccc(O)c1N`, the Potency result in [1], in experiment [2], in experiment [3], in experiment [4], in experiment [5] and in experiment [6] was “inactive” throughout. Besides, the Potency result in [11], in [12], in experiment [13] and in experiment [14] was “inactive” throughout. For the same molecule, the Potency was 13.8 µM (active) in experiment [7] and 44.1 µM (active) in experiment [8].
For `O=C(CCCN1CC=C(n2c(=O)[nH]c3ccccc32)CC1)c1ccc(F)cc1`, the Potency entry in experiment [1], in experiment [2], in experiment [3], in experiment [4], in experiment [5] and in experiment [6] was “inactive” throughout. For the same molecule, the Potency entry in [7], in [8], in experiment [9], in [12], in experiment [13] and in experiment [14] was “inactive” in each case.
Take `CCC(=O)C1CC(C(C)C)CC=C1C` (centres undefined): the Potency result in experiment [1], in [2], in [3], in experiment [4], in [5] and in experiment [6] was “inactive” in each case. In addition, the Potency entry in [7], in experiment [8], in [9], in experiment [10], in [11] and in [12] was “inactive” each time. Further, the Potency entry in [13] and in experiment [14] was “inactive” throughout.
For `OC1(c2ccccc2)CCNCC1`, the Potency entry in experiment [1], in [2], in experiment [3], in [4], in experiment [5] and in experiment [6] was “inactive” in each case. Also, the Potency result in [7], in experiment [8], in experiment [9], in [10], in experiment [11] and in experiment [12] was “inactive” each time. Besides, the Potency entry in experiment [13] and in [14] was “inactive” in each case.
For the molecule `CN1CCCN=C1COC(=O)C(O)(c1ccccc1)C1CCCCC1` (centres undefined), the Potency entry in [1], in experiment [2], in experiment [3], in experiment [4], in experiment [5] and in experiment [6] was “inactive” each time. For the same molecule, the Potency result in [7], in [8], in experiment [9], in experiment [11], in [12] and in experiment [13] was “inactive” in each case. Also, the Potency entry in [14] was “inactive”.
`O=C(O)CCC(=O)C(=O)O`: the Potency entry in experiment [1], in experiment [3], in experiment [4], in experiment [5], in experiment [6] and in experiment [8] was “inactive” each time. Besides, the Potency result in experiment [9], in experiment [10], in experiment [11], in experiment [12], in experiment [13] and in experiment [14] was “inactive” in each case.
In the case of `Cc1[nH]cnc1CN1CCc2c(c3ccccc3n2C)C1=O`, the Potency entry in experiment [1], in experiment [2], in [3], in experiment [4], in experiment [5] and in experiment [6] was “inactive” throughout. Moreover, the Potency result in experiment [7], in experiment [8], in experiment [9], in experiment [10], in experiment [11] and in experiment [12] was “inactive” each time. The Potency result in experiment [13] and in experiment [14] was “inactive” throughout.
For `C[C@H]1C[C@H](O)c2ccsc2S1(=O)=O`, the Potency result in [1], in experiment [2], in experiment [3], in [4], in [5] and in [6] was “inactive” in each case. The Potency entry in experiment [7], in [8], in [9], in experiment [10], in experiment [11] and in experiment [12] was “inactive” throughout. The Potency result in [13] and in experiment [14] was “inactive” in each case.
For `CN1CC(=O)N2[C@H](c3ccc4c(c3)OCO4)c3[nH]c4ccccc4c3C[C@@H]2C1=O`, the Potency entry in experiment [1], in [2], in experiment [3], in experiment [4], in [5] and in experiment [6] was “inactive” in each case. The Potency entry in experiment [7], in [8], in [9], in experiment [10], in experiment [11] and in experiment [12] was “inactive” in each case. The Potency result in [13] and in [14] was “inactive” in each case.
In the case of `COc1cc(N)c(Cl)cc1C(=O)NC1CCN(CCCOc2ccc(F)cc2)CC1OC` (centres undefined), the Potency entry in [2], in experiment [3], in experiment [4], in [5], in experiment [6] and in experiment [7] was “inactive” each time. Besides, the Potency result in experiment [8], in [9], in experiment [11], in experiment [12], in experiment [13] and in experiment [14] was “inactive” each time.
With `Cc1ccc(OC(=O)c2ccccc2O)cc1`, the Potency entry in experiment [3], in experiment [4], in experiment [5], in experiment [6], in experiment [7] and in experiment [8] was “inactive” in each case. The Potency result in experiment [9], in experiment [11], in [12] and in experiment [13] was “inactive” each time. The Potency in experiment [14] was 6.86 µM (active).
For `CCCCCC[C@@H](O)C/C=C\CCCCCCCC(=O)OCC(O)CO` (some centres undefined), the Potency result in experiment [1], in experiment [2], in experiment [3], in [4], in experiment [5] and in experiment [6] was “inactive” throughout. The Potency result in [7], in experiment [8], in [12], in [13] and in [14] was “inactive” in each case. In addition, in [10], the Potency was 49 µM (active).
With `CCOC(=O)[C@H](CCc1ccccc1)N[C@@H](C)C(=O)N(CC(=O)O)C1Cc2ccccc2C1`, the Potency entry in experiment [1], in experiment [2], in experiment [3], in experiment [4], in [5] and in experiment [6] was “inactive” throughout. The Potency result in experiment [7], in experiment [9] and in [12] was “inactive” each time. Further, the Potency is 19 µM (active) in experiment [8] and 5.35 µM (active) in experiment [11].
As to `NC(=O)c1ccncc1`, the Potency result in experiment [1], in [2], in [3], in experiment [4], in [5] and in experiment [6] was “inactive” in each case. In addition, the Potency entry in experiment [7], in experiment [8], in [9], in experiment [10], in [11] and in experiment [12] was “inactive” throughout. Moreover, the Potency entry in experiment [13] and in experiment [14] was “inactive” in each case.
For `CC1=C(CC=O)C(C)(C)CCC1`, the Potency result in experiment [1], in experiment [2], in experiment [3], in experiment [4], in experiment [5] and in experiment [6] was “inactive” throughout. Besides, the Potency result in experiment [7], in experiment [8], in [9], in experiment [10], in experiment [11] and in [12] was “inactive” each time.
`CC(CCC(=O)O)C(=O)O` (centres undefined): the Potency entry in experiment [1], in experiment [2], in experiment [3], in [4], in experiment [5] and in experiment [6] was “inactive” throughout. Besides, the Potency entry in experiment [7], in experiment [8], in experiment [9], in experiment [10], in [11] and in [13] was “inactive” each time. For the same molecule, the Potency result in experiment [14] is “inactive”.
As for `C=COCC(C)C`, the Potency entry in experiment [1], in experiment [2], in experiment [3], in experiment [4], in experiment [5] and in [6] was “inactive” in each case. In addition, the Potency entry in [7], in experiment [8], in experiment [9], in experiment [10], in experiment [11] and in experiment [12] was “inactive” in each case. In addition, the Potency result in [13] and in [14] was “inactive” each time.
On to `Nc1ncnc2c1ncn2[C@H]1CC[C@@H](CO)O1`, for which the Potency result in experiment [1], in [3], in experiment [4], in experiment [5], in experiment [6] and in experiment [7] was “inactive” in each case. Besides, the Potency result in experiment [8], in [9], in [10], in [11], in experiment [12] and in [13] was “inactive” in each case. The Potency result in [14] is “inactive”.
